Here are results for 16 compounds from PubChem BioAssay (NCI).

What all share (assay): NCI-60 one-dose screen, 48 h (100 = growth as untreated, 0 = no growth, -100 = all killed)
Common to all, as to conditions: 10 µM unless noted

The subject of assay [1] is T-47D breast.
Assay [2] has as its system BT-549 breast.
Assay [3] relates to MDA-MB-435 melanoma.
Assay [4] relates to SW-620 colon.
For assay [5], the system named is MCF7 breast.
The subject of assay [6] is HCT-116 colon.
The test system of assay [7] is HCC-2998 colon.
The subject of assay [8] is KM12 colon.

Compounds without any hit were thinned out: in the full panel of roughly 83,000, 20% have a hit.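 Compound tested at a single concentration for 48 hours in 96-well plates; a percent growth value below 10 was scored as active.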 Values without a mark were called inactive. Activity calls are given as the source filed them.

As to `Cc1ccc(N(C(=O)CCc2c[nH]c3ccccc23)[C@H](C(=O)Nc2ccc(Cl)cc2)c2cccc([N+](=O)[O-])c2)cc1`, the growth in assay [1] was 72.5%; in assay [2], 69.7%; in assay [3], 81.3%; in assay [4] it was 69.1%; in assay [5], 90.1%; in assay [6], 79.8%. The growth in assay [7] was 87.8%; in assay [8] it was 60.6%.

For `CCOC(=O)c1c(/C=C/C(=O)O)nc2ccccc2c1/C=C/c1ccccc1`, the growth in assay [1] is 36.4%; in assay [2] it was 19.1%; in assay [3] it was 21.6%; in assay [4], 30.1%; in assay [5] it was 30.2%; in assay [6], 22.4%. Further, the growth was 35.1% in assay [7] and 19.7% in assay [8].

Take `CCc1c2c(nc3ccc(OC(=O)OCc4ccc(B5OC(C)(C)C(C)(C)O5)cc4)cc13)-c1cc3c(c(=O)n1C2)COC(=O)[C@]3(O)CC`: the growth in assay [1] is 7.4% (active); in assay [2] it was 13.2%; in assay [3], -28.3% (active); in assay [4], 5.3% (active); in assay [5], 2.63% (active); in assay [6], 14.5%. In addition, the growth in assay [7] was 2.03% (active); in assay [8] it was 0.859% (active).

For `Cc1ccc(S(=O)(=O)N/N=C\c2cc(Cl)ccc2O)cc1`, the growth in assay [1] is 86%; in assay [2], 91.7%; in assay [3], 82%; in assay [4], 81.4%; in assay [5], 82.6%; in assay [6] it was 48.2%. For the same compound, the growth in assay [8] was 108%.

In the case of `CCC1(C2CCCC2)NC(=O)NC1=O` (stereo not drawn), the growth is 93.4% in assay [1]; 95.3% in assay [2]; 102% in assay [3]; 104% in assay [4]; 83.9% in assay [5]; 99.3% in assay [6]. The growth in assay [8] is 116%.

`C=CCn1c(C)nc2cc(Nc3nc(N4CCCC4)nc4ccccc34)ccc21`: the growth in assay [1] was 105%; in assay [2], 96.9%; in assay [3] it was 92.4%; in assay [4], 75%; in assay [5], 61.9%; in assay [6], 19.6%. The growth in assay [7] was 23.3%; in assay [8], 70.1%.

With `COc1cccc(-c2nn(-c3ccccc3)cc2-c2ccnc(NCCCNC(=O)Nc3ccc(Cl)c(Cl)c3)c2)c1`, the growth is -15% (active) in assay [1]; 7.49% (active) in assay [2]; -36.3% (active) in assay [3]; 12% in assay [4]; 5.21% (active) in assay [5]; 2.97% (active) in assay [6]. The growth in assay [7] was -61.8% (active); in assay [8] it was -13.4% (active).

`O=[N+]([O-])c1ccc(C2CC(c3ccccc3)=Nc3ccccc3S2)cc1` (stereo not drawn): the growth was 70.9% in assay [1]; 95% in assay [2]; 103% in assay [3]; 79.4% in assay [4]; 32.6% in assay [5]; 36.2% in assay [6]. For the same compound, the values for the growth in assay [7] and in assay [8] were 103% and 73.6%, respectively.

Take `Cc1cc(NCc2cc(Nc3ccnc4cc(Cl)ccc34)ccc2F)nc(N2CCCC2)n1`: the growth is -59.7% (active) in assay [1]; 58.1% in assay [2]; -94.7% (active) in assay [3]; -1.87% (active) in assay [4]; -14.1% (active) in assay [5]; -53.5% (active) in assay [6]. Besides, the growth was -67.9% (active) in assay [7] and 12% in assay [8].

As to `O=C(NC(CSSCC(NC(=O)c1ccccc1)C(=O)O)C(=O)O)c1ccccc1` (stereo not drawn), the growth in assay [1] is 99.4%; in assay [2], 91.1%; in assay [3] it was 103%; in assay [4] it was 103%; in assay [5], 117%; in assay [6], 98.9%. In addition, the growth in assay [8] was 97.9%.

`N#Cc1c(-c2ccccn2)[nH]c(=S)[nH]c1=O`: the growth in assay [1] was 94.4%; in assay [2] it was 102%; in assay [3] it was 99.8%; in assay [4], 105%; in assay [5], 95.1%; in assay [6] it was 94.8%. In addition, the growth in assay [7] was 106%; in assay [8] it was 102%.

With `COc1ccc(-c2cc(-c3cc(OC)c(OC)c(OC)c3)c(C#N)c(N3CCOCC3)n2)cc1O`, the growth in assay [1] is 78.3%; in assay [2], 48.3%; in assay [3], 28.3%; in assay [4] it was 23.1%; in assay [5], 36.2%; in assay [6] it was 49.1%. Besides, the growth in assay [8] is 17.4%.

In the case of `CC(C)CCC[C@@H](C)[C@H]1CC[C@H]2[C@@H](Nc3ccc(O)cc3)CCC[C@]12C`, the growth in assay [1] is -15.8% (active); in assay [2] it was 113%; in assay [3] it was 100%; in assay [4], 114%; in assay [5] it was 56.1%; in assay [6], 84.8%. Besides, the growth in assay [7] is 122%; in assay [8] it was 87.9%.

As for `C[C@H](NC(=O)[C@@H]1CSSC[C@@H](NC(=O)c2nc3ccccc3cc2O)C(=O)NCC(=O)N1C)c1ccccc1`, the growth is -35.6% (active) in assay [1]; 44.3% in assay [2]; 23.9% in assay [3]; -35.4% (active) in assay [4]; -2.09% (active) in assay [5]; 12.8% in assay [6]. The values for the growth in assay [7] and in assay [8] were 55.1% and 19.8%, respectively.

As to `N#Cc1c(N2CCNCC2)nc2sc3cc(Cl)c(Cl)cc3n2c1=N`, the growth in assay [1] was 89.5%; in assay [2], 118%; in assay [3], 113%; in assay [4], 99%; in assay [5] it was 75.2%; in assay [6], 97.1%. The values for the growth in assay [7] and in assay [8] were 118% and 115%, respectively.

As for `CCN(CC)CCCNc1ccc(Nc2ccc(OC)cc2)cc1`, the growth was 118% in assay [1]; 59% in assay [2]; 82.7% in assay [3]; 49.7% in assay [4]; 110% in assay [5]; 82.2% in assay [6]. In addition, the growth in assay [8] is 85.3%.
